hgDAF12 agonist: hgDAF-12 agonism, primary luciferase screen; AID 687014; HEK293 GAL4-hgDAF12 UAS-luciferase reporter, agonist luminescence; normalized to butyrate control; 1.8% of 370,000 active; activation, % at 6.8 µM;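 active = activation above a cutoff set at the mean of all screened compounds plus 3 SD, cut at about 10% in these data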;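 also: 0% = DMSO wells and 100% = sodium butyrate wells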
SMARCA2 activ: increases SMARCA2 function in MMTV reporter cells; MG213 cells, MMTV-luciferase reporter, dexamethasone, overnight; activation, % at 9.1 µM; 1% of 370,000 active; AID 652017; in the data active = activation above about 7.8%;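 also: 0% = vehicle wells and 100% = reference activator wells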
DAX1 inh: DAX1 (NR0B1) inhibition, primary screen; AID 652010; inhibition, % at 6.8 µM; 1.1% of 370,000 active; HEK293T StAR-luciferase reporter, SF-1/DAX-1 repression relief;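 active = inhibition above the mean over all tested compounds plus 3 SD, cut at about 3.6% in these data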;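 also: 0% = DAX-1 cells with DMSO and 100% = cells lacking DAX-1 with DMSO; higher inhibition means more luminescence from relief of DAX-1 repression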
ssDAF-12 act: activates DAF-12 receptor from parasite S. stercoralis; HEK293 ssDAF-12/GRIP1 lit1-tk-luc reporter, luminescence; % of 3 µM dafachronic acid response; 1% of 370,000 active; activation, % at 6.8 µM;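 active = activation above the mean over all tested compounds plus 3 SD, cut at about 0.9% in these data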;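 also: 0% = DMSO-only wells and 100% = 3 µM delta7-dafachronic acid wells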
hcDAF-12 act: activates DAF-12 receptor from parasite H. contortus; HEK293 hcDAF-12 lit1-tk-luc reporter, luminescence; 0% DMSO, 100% Δ7-dafachronic acid; activation, % at 6.8 µM; 1.4% of 370,000 active;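 active = activation above the mean of all tested compounds plus 3 SD, cut at about 5.5% in these data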;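 also: 100% = response to 3 µM Δ7-dafachronic acid high control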
DAX1 conf: NR0B1 (human) inhibition, confirmation | AID 652134 | shares compounds with DAX1 inh | inhibition, % at 6.8 µM | HEK293T StAR-promoter luciferase reporter, SF-1/DAX-1 repression | 87% of 2,400 active;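 active = inhibition above the average of every tested compound plus 3 SD, cut at about 3.8% in these data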;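 also: 0% = DAX-1 cells with DMSO and 100% = no DAX-1 control cells with DMSO; active compounds raise luminescence by relieving repression of the StAR reporter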
SF1 AF2mut Luc: counter-screen for DAX1 inhibitors: nonselective inhibitors with SF-1 AF2 mutant | shares compounds with DAX1 inh | AID 652136 | inhibition, % at 6.8 µM | 78% of 2,400 active | HEK293 StAR-luciferase, luminescence;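 active = inhibition above the mean of all tested compounds plus 3 SD, cut at about 3% in these data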;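 also: 0% = DAX-1 transfected cells with DMSO and 100% = cells without DAX-1 with DMSO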
SMARCA2 act conf: SMARCA2 activation, confirmation screen; shares compounds with SMARCA2 activ; MG213 cells, MMTV-luciferase with dexamethasone, luminescence, overnight; MG213 cells expressing E1A, Rb sequestered; DMSO wells 0%, reference activator 100%; activation, % at 9.1 µM; 30% of 3,500 active;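 active = activation above its plate's cutoff, the mean activation of tested wells plus 3 SD, cut at about 7.9% in these data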
VP16 Luc act: counter-screen for SMARCA2 activators: GAL4-VP16 luciferase reporter activation; shares compounds with SMARCA2 activ; 41% of 3,500 active; activation, % at 9.1 µM; HEK293 GAL4-VP16 pG5luc reporter, luciferase luminescence; scaled: DMSO wells 0%, SAHA wells 100%;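 active = activation above the solvent-only control well mean plus 3 SD, averaged across control plates, cut at about 5.2% in these data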
LXRb hcDAF ctr: activates human LXR-beta, counter-screen for hcDAF-12 agonists | activation, % at 6.8 µM | shares compounds with hcDAF-12 act | 3,400 tested, under 10 active | AID 743027 | HEK293 Gal4-LXR tk-luc reporter, luminescence, 24 h; normalized: DMSO 0%, positive control 100%;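 active = mean percent activation of the reporter above a cutoff set as the average over tested compounds plus their standard deviation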
Target sequence (P55055 whole entry, looked up, the tested form may be a part): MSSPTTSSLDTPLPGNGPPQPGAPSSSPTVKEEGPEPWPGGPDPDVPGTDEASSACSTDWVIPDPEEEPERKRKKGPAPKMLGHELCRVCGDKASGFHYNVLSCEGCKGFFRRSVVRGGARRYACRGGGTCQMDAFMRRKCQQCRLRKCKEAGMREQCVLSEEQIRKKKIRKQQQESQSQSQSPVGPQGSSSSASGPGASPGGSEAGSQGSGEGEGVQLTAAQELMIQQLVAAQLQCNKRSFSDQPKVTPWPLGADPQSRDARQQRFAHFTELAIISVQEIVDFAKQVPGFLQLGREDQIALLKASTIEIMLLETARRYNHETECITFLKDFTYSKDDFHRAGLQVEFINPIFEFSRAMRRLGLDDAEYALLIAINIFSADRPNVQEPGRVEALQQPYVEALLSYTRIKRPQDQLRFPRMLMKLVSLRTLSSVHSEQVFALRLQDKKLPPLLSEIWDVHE
hcDAF12 ag: hcDAF-12 agonism, confirmation assay; shares compounds with hcDAF-12 act; HEK293 hcDAF-12 lit1-tk-luc reporter, luminescence; % of Δ7-dafachronic acid response; activation, % at 6.8 µM; 61% of 3,400 active;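 active = mean activation across triplicate tests above the threshold derived from the earlier primary screen, cut at about 5.5% in these data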;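 also: 0% = DMSO only wells and 100% = 3 µM Δ7-dafachronic acid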
hgDAF12 ag: confirmation of H. glycines DAF-12 agonists. shares compounds with hgDAF12 agonist. HEK293 GAL4-hgDAF12 luciferase reporter, agonist mode; percent of butyrate response. activation, % at 6.8 µM. 80% of 3,300 active;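 active = mean activation over triplicate wells above the hit cutoff derived from the earlier primary screen, cut at about 11% in these data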;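 also: 0% = DMSO low control and 100% = 2 mM sodium butyrate high control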
LXR ag 2: counter-screen for DAF-12 agonists: agonists of human LXR-beta; activation, % at 6.8 µM; HEK293 Gal4-LXR luciferase reporter, 24 h; shares compounds with hgDAF12 agonist; 3,300 tested, under 10 active;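 active = mean activation of the triplicate above a set limit carried over from the primary screen, none filed active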
* = called active by the depositor; / = not tested or not shown. An excerpt weighted towards active compounds, which were near 4.2% of everything screened.

SMILES	hgDAF12 agonist	SMARCA2 activ	DAX1 inh	ssDAF-12 act	hcDAF-12 act	DAX1 conf	SF1 AF2mut Luc	hgDAF12 ag	LXR ag 2	others
O=C1NN(c2ccccc2)C(=O)/C1=C\c1coc2ccc(O)cc2c1=O	10	2	0	0	3	/	/	/	/
O=C(N[C@H](C(=O)N1CCC[C@H]1C(=O)NCCc1ccccc1Cl)C1CCCCC1)c1cccs1	0	0	1	-1	-2	/	/	/	/
COCCCNC(=O)c1csc([C@H]2C[C@H](O)[C@@H](CO)O2)n1	-1	-4	-1	-1	2	/	/	/	/
CC1CCN(C(=O)c2cc(-c3ccccc3O)on2)CC1	24*	4	10*	1.1*	6.2*	12*	9.4*	17*	1
CC(=O)CC[C@H]1CC[C@]2(CCCN(C(=O)C3CCCC3)C2)O1	2	1	0	-1	4	/	/	/	/
O=C(O)C(=O)/C(=C\c1ccc(Cl)cc1)c1ccc2ccccc2n1	14*	3	7.8*	2.5*	14*	9.1*	4.6*	1	1	LXRb hcDAF ctr=1;hcDAF12 ag=11*
COc1ccc(C(=O)NN/C(=N/S(=O)(=O)c2ccc(C)cc2)c2ccccc2)cc1	14*	-1	4.6*	0.9*	3	9.2*	4.4*	19*	1
CS(=O)(=O)N1CCC(C(=O)Nc2ccc(F)cc2F)CC1	-2	-2	-1	0	-1	/	/	/	/
CCC[C@H]1[C@@H](OC(=O)NCc2ccc(OC)c(OC)c2)CC[C@@]23CCCN2C(=O)CCC[C@@H]13	1	/	/	-2	0	/	/	/	/
CN(C)c1ccc(-c2csc(C(O)c3ccccc3)n2)cc1 (stereo unspecified)	14*	6	6.4*	0	4	9.5*	8.6*	19*	1
COc1ccc(N/C=C\C(=O)c2ccc3c(c2)OCO3)cc1	2	2	0	-1	0	/	/	/	/
O=C(Nc1ccc2c(c1)OCCO2)c1cccs1	19*	4	4.7*	1	8.3*	15*	7.6*	13*	1	LXRb hcDAF ctr=1;hcDAF12 ag=4
Cc1ccc2nc(-c3ccc(F)cc3)c(Cc3ccccn3)n2c1	14*	4	9.3*	0	8.6*	8.1*	6.7*	11*	1	LXRb hcDAF ctr=0;hcDAF12 ag=1
COc1ccc(C(=O)NN)cc1	9	1	0	-1	2	/	/	/	/
C[C@@H]1COc2cccc(F)c2S(=O)(=O)N1C	2	-1	1	-1	-2	/	/	/	/
COc1ccc(/C=C/C(=O)c2ccc3c(c2)OCO3)c(OC)c1	24*	11*	3	0	4	/	/	17*	1	SMARCA2 act conf=8.8*;VP16 Luc act=8.0*
O=C(c1cc2ccccc2oc1=O)N(Cc1cccc(Br)c1)C1CCS(=O)(=O)C1 (stereo unspecified)	-1	0	0	-1	0	/	/	/	/
C/C(=N\NC(=O)c1nn(C)c(C)c1Br)c1cccc(NC(=O)c2ccoc2C)c1	16*	6	5.0*	0	5.9*	1	1	5	0
COC(=O)[C@]12C[C@H](CC(=O)N3CCSCC3)C(=O)N(Cc3ccccc3)C1=C[C@H](C1CCCC1)O[C@@H]2C	-1	-4	-1	-1	1	/	/	/	/
Cc1cc(C)nc(N/N=C/c2c[nH]c3ccccc23)n1	0	-3	0	1	5	/	/	/	/
CCNC(=O)C1(C)CCN(C(=O)c2ccc(N(C)C)cc2)C1 (stereo unspecified)	0	-2	0	-1	-1	/	/	/	/
O=C(CNS(=O)(=O)c1cc2ccccc2s1)N1CCN(c2ccccn2)CC1	-2	-3	-1	-1	-2	/	/	/	/
CC(=O)C1(C(=O)NCc2ccccc2)CC(c2ccccn2)=NO1 (stereo unspecified)	1	-5	0	0	0	/	/	/	/
O=C(Nc1ccc2c(c1)CCC2)c1ccccc1Br	18*	5	6.8*	1	7.2*	14*	6.6*	17*	1	LXRb hcDAF ctr=1;hcDAF12 ag=5
CC(C)C[C@H]1COc2cccc(N3CCCCC3)c2S(=O)(=O)N1	0	-1	-2	-1	-2	/	/	/	/
SMILES	hgDAF12 agonist	SMARCA2 activ	DAX1 inh	ssDAF-12 act	hcDAF-12 act	DAX1 conf	SF1 AF2mut Luc	hgDAF12 ag	LXR ag 2	others
COc1ccc(NC(=O)c2cc3ccccc3oc2=O)cc1	23*	3	6.7*	1.1*	5.8*	3	-1	10	1
Cc1ccc(NC(=O)Nc2ccc3c(c2)nc(C)n3C)cc1	17*	7	6.4*	1	8.7*	16*	7.2*	17*	1	LXRb hcDAF ctr=1;hcDAF12 ag=5
O=C(NN=C1C2CC3CC(C2)CC1C3)c1cccs1	14*	3	7.4*	0	5	3	1	1	0
COc1ccc(-c2nc(-c3ccc(Br)o3)no2)cc1	17*	1	7.3*	1.3*	4	14*	3.5*	16*	1
COc1cccc(NC(=O)c2ccc3c(c2)CCCC3)c1	17*	3	18*	1.2*	7.9*	13*	8.2*	18*	1	LXRb hcDAF ctr=2;hcDAF12 ag=5
Cc1cccc(-n2ncc3c(NC4CCCCC4)ncnc32)c1	25*	2	6.8*	0	7.8*	13*	7.5*	12*	1	LXRb hcDAF ctr=2;hcDAF12 ag=6.2*

Screens from PubChem BioAssay.
